Compounds with a hit are over-represented: about 1.5% of the library has one in this group of screens.
MCL1-BIM inh: inhibitors of MCL1 binding to BIM-BH3, primary screen, biochemical, fluorescence polarization. Induced myeloid leukemia cell differentiation protein Mcl-1 (Homo sapiens), Q07820. GST-MCL1 / FITC-Bim-BH3 fluorescence polarization. inhibition, % at 10.9 µM. hit rate 0.68% among 320,000. AID 2057, 2009;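 active = inhibition above the mean inhibition of all tested compounds plus 3 SD, set per campaign, cut at about 40% in these data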;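 also: 0% = DMSO wells and 100% = unlabeled Bim-BH3 peptide control; higher means more loss of mP so more displacement of Bim peptide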
GLD-1 RNA inh: GLD-1/TGE RNA complex disruptors, primary screen, biochemical, fluorescence polarization; Female germline-specific tumor suppressor gld-1 (Caenorhabditis elegans), Q17339; AID 2280, 2010; inhibition, % at 5.96 µM; hit rate 0.44% among 320,000; purified GLD-1 + fluorescein TGE RNA;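 active = percent inhibition above a per-plate cutoff, the plate mean of test compounds plus 3 SD, cut at about 30% in these data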;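 also: 0% = DMSO wells with GLD-1 and probe and 100% = wells lacking GLD-1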
Target sequence (Q17339 whole entry, looked up): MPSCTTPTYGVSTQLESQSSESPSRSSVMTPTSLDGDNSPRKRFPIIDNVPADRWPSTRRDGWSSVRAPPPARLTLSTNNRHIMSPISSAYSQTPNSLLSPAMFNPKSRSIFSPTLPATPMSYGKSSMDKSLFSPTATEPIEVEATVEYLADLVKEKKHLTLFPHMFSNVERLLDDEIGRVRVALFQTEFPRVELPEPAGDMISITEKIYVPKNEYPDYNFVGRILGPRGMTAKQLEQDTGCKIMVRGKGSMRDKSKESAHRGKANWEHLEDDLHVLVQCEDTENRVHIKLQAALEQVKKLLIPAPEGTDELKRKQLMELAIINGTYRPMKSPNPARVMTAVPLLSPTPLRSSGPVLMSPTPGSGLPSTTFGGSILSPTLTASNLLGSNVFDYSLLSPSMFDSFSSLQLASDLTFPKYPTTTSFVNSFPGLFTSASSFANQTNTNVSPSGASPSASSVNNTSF
IDE cell inh: human IDE inhibitors in live cells, primary screen, fluorescence polarization, HEK cells, FAbetaB substrate; inhibition, % at 5.59 µM; FAbetaB cleavage; hit rate 0.41% among 320,000; AID 434962, 2010; Insulin-degrading enzyme (Homo sapiens), P14735;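 active = percent inhibition above the average of all tested compounds plus 3 SD, set per screening campaign, cut at about 16% in these data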;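 also: IDE supplied by intact live HEK cells; FP after avidin binding of uncleaved biotin substrate so inhibition keeps polarization high; 0% = DMSO wells and 100% = 60 µM reference IDE inhibitor Ii1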
BCLXL inh: inhibitors of human Bcl-xL, primary screen, biochemical, fluorescence polarization, HTS; Bcl-2-like protein 1 (Homo sapiens), Q07817; hit rate 0.7% among 320,000; inhibition, % at 10.9 µM; GST-Bcl-xL / FITC-Bim BH3 peptide fluorescence polarization; AID 2129, 2009;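 active = inhibition above the mean of all tested compounds plus 3 SD, cutoff set per campaign, cut at about 30% in these data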;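 also: 0% = DMSO wells and 100% = unlabeled Bim-BH3 peptide competitor; inhibitors lower millipolarization by displacing the labeled peptide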
MEX-5 binding: MEX-5 zinc finger RNA-binding disruptors – biochemical, C. elegans, fluorescence polarization, MLPCN library, primary screen. hit rate 0.38% among 300,000. Zinc finger protein mex-5 (Caenorhabditis elegans), Q9XUB2. MEX-5/FITC-TCR2 RNA binding; hits give low values. activity score (negative = inhibition of binding), % at 10 µM;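 active = inhibition past about -25% in most replicates, and total fluorescence under double the plate's negative control median, limit read from the data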;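 also: 0% = DMSO and -100% = 5 µM competing unlabeled TCR2 RNA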
IDE cell activ: human IDE activators in live cells, primary screen, fluorescence polarization, HEK cells, FAbeta-B substrate; Insulin-degrading enzyme (Homo sapiens), P14735; FAbeta-B cleavage; 0% vehicle, 100% cell-free pure enzyme wells; activation, % at 5.96 µM; hit rate 0.073% among 340,000;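 active = activation above the mean of all tested compounds plus 3 SD, set per screening campaign, cut at about 17% in these data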
* = called active by the depositor.

How did CCCCn1c(O)c(/C=C2\C=Nc3ccccc32)c(=O)[nH]c1=O do in these assays?
MCL1-BIM inh: -11; GLD-1 RNA inh: -18; IDE cell inh: 0; BCLXL inh: -11; MEX-5 binding: -31*; IDE cell activ: 1

What do the screens show for `CC(=O)Nc1cccc(C(=O)N/N=C/c2cccnc2)c1`?
MCL1-BIM inh: 12; GLD-1 RNA inh: 4; IDE cell inh: 1; BCLXL inh: 4; MEX-5 binding: 5; IDE cell activ: -6

How did COc1ccc(C(=O)N2CCN(C(=O)C3COc4ccccc4O3)CC2)cc1 (stereo not given) do in these assays?
MCL1-BIM inh: 3; GLD-1 RNA inh: -1; IDE cell inh: 8; BCLXL inh: -1; MEX-5 binding: -1; IDE cell activ: -7

What do the screens show for `O=C(N/N=C1/C(=O)c2cccc3cccc1c23)c1ccc(Cl)cc1`?
MCL1-BIM inh: 46*; GLD-1 RNA inh: 5; IDE cell inh: 0; BCLXL inh: 57*; MEX-5 binding: 1; IDE cell activ: 6

How did CCC(Sc1nccn1C)C(=O)Nc1ccc(Cl)cn1 (stereo not given) do in these assays?
MCL1-BIM inh: -5; GLD-1 RNA inh: 4; IDE cell inh: -3; BCLXL inh: 0; MEX-5 binding: 5; IDE cell activ: 3

How did CC(=C/C(=O)O)/C(=C/c1ccccc1)C(=O)O do in these assays?
MCL1-BIM inh: 6; GLD-1 RNA inh: 1; IDE cell inh: 4; BCLXL inh: 8; MEX-5 binding: -1; IDE cell activ: 0

How did COc1ccc2nc(SCC(=O)Nc3ccc(S(=O)(=O)N4CCCC4)cc3)c(C#N)cc2c1 do in these assays?
MCL1-BIM inh: -16; GLD-1 RNA inh: -45; IDE cell inh: 10; BCLXL inh: -14; MEX-5 binding: 10; IDE cell activ: 1

How did CCOc1ccc(N=Nc2c(=O)[nH]n3c(=O)cc(C)[nH]c23)cc1 do in these assays?
MCL1-BIM inh: 8; GLD-1 RNA inh: -13; IDE cell inh: 5; BCLXL inh: 12; MEX-5 binding: -51*; IDE cell activ: 0

What do the screens show for `COc1ccc(NC(=O)COC(=O)c2ccc(OCc3c(C)noc3C)cc2)cc1OC`?
MCL1-BIM inh: -5; GLD-1 RNA inh: 7; IDE cell inh: 5; BCLXL inh: -2; MEX-5 binding: 3; IDE cell activ: 0

What do the screens show for `Cc1sc2ncnc(SCC(=O)Nc3nc(-c4ccc(F)c(F)c4)cs3)c2c1C`?
MCL1-BIM inh: -3; GLD-1 RNA inh: 4; IDE cell inh: 1; BCLXL inh: 2; MEX-5 binding: 2; IDE cell activ: 1

Results for CCOC(=O)C1=C(C)OC(N)=C(C#N)C1c1cc2ccccc2nc1N1CCCCC1 (stereo not given) ?
MCL1-BIM inh: 33; GLD-1 RNA inh: 14; IDE cell inh: -3; BCLXL inh: 31*; MEX-5 binding: -15

Results for O=C(NN1C(=O)c2ccccc2NC1c1ccccn1)c1ccc(Br)cc1 (stereo not given) ?
MCL1-BIM inh: -1; GLD-1 RNA inh: -1; IDE cell inh: -3; BCLXL inh: 1; MEX-5 binding: -30*; IDE cell activ: 4

What do the screens show for `COCCCn1c(=N)c(C(N)=S)cc2c(=O)n3cccc(C)c3nc21`?
MCL1-BIM inh: 27; GLD-1 RNA inh: -1; IDE cell inh: 4; BCLXL inh: 34*; MEX-5 binding: -15; IDE cell activ: 2

How did O=C(c1coc(=O)c(Br)c1)N1CCCc2ccccc21 do in these assays?
MCL1-BIM inh: 27; GLD-1 RNA inh: 0; IDE cell inh: 3; BCLXL inh: 21; MEX-5 binding: -27*; IDE cell activ: 0

How did CC(C)OC(=O)C1=C2SCC(=O)N2C(N)=C(C#N)C1 do in these assays?
MCL1-BIM inh: 2; GLD-1 RNA inh: 0; IDE cell inh: 7; BCLXL inh: 37*; MEX-5 binding: 3; IDE cell activ: 0

How did C=C(C)COc1ccc(-c2[nH]ncc2Oc2ccc(OC)cc2)c(O)c1 do in these assays?
MCL1-BIM inh: 5; GLD-1 RNA inh: 4; IDE cell inh: 2; BCLXL inh: 3; MEX-5 binding: -7; IDE cell activ: 21*

What do the screens show for `OCCNc1c2ccccc2nc2c(F)c(F)c(F)c(F)c12`?
MCL1-BIM inh: 32; GLD-1 RNA inh: 16; IDE cell inh: 3; BCLXL inh: 30*; MEX-5 binding: -4; IDE cell activ: -4

What do the screens show for `O=C(C1CCCN(S(=O)(=O)c2ccccc2[N+](=O)[O-])C1)N1CCN(c2ccccc2)CC1` (stereo not given)?
MCL1-BIM inh: -9; GLD-1 RNA inh: -8; IDE cell inh: 18*; BCLXL inh: -2; MEX-5 binding: -2; IDE cell activ: -3

What do the screens show for `c1ccc(-c2nnc(-c3ccco3)o2)cc1`?
MCL1-BIM inh: 1; GLD-1 RNA inh: 3; IDE cell inh: 5; BCLXL inh: 5; MEX-5 binding: 0; IDE cell activ: -1

Results for CC/C=C(/NC(C)=O)c1ccccc1 ?
MCL1-BIM inh: -1; GLD-1 RNA inh: 5; IDE cell inh: 5; BCLXL inh: -2; IDE cell activ: -4

Results for COc1ccc2[nH]c(C(=O)Nc3ccc(F)cc3Br)cc2c1 ?
MCL1-BIM inh: -1; GLD-1 RNA inh: -2; IDE cell inh: 2; BCLXL inh: 3; MEX-5 binding: 0; IDE cell activ: 3

Results for COc1ccc(OC)c(NC(=O)C2CCN(c3cc(-c4ccccc4)nc4ncnn34)CC2)c1 ?
MCL1-BIM inh: 0; GLD-1 RNA inh: 6; IDE cell inh: 3; BCLXL inh: 1; MEX-5 binding: 1; IDE cell activ: -7

Results for CC1=C(C#N)C(=O)NC(=O)/C1=C\c1ccc(-c2ccc(C)cc2[N+](=O)[O-])o1 ?
MEX-5 binding: -14; IDE cell activ: -4

Results for COc1cccc(NC(=O)CNC(=O)N2CC(=O)Nc3ccccc32)c1 ?
MCL1-BIM inh: 8; GLD-1 RNA inh: 1; IDE cell inh: 5; BCLXL inh: 44*; MEX-5 binding: -1; IDE cell activ: -5

Results for Oc1ccc2ccccc2c1N=Nc1ccccn1 ?
MCL1-BIM inh: 8; GLD-1 RNA inh: -5; IDE cell inh: 12; BCLXL inh: 2; MEX-5 binding: -8; IDE cell activ: -17

How did O=C1C(=NO)C(c2ccccc2)Oc2ccccc21 (stereo not given) do in these assays?
IDE cell activ: 1
